Screening data deposited in PubChem BioAssay by several laboratories.
CYP2C9 inhib – inhibitors of human CYP2C9; CYP2C9 Supersomes, luciferin-H conversion, luminescence; P11712; actives 20% (n = 96,000); inhibition, % at 5 µM;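 active = blocking of liver enzyme CYP2C9 beyond about 50% at 5 µM, limit read from the data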
CYP2C9 act – increases human cytochrome P450 2C9 activity | P11712 | recombinant CYP2C9, luciferin-H conversion, luminescence; hits give high values; factor 1 = untreated enzyme, 0 = blocked | activation factor at 5 µM | actives 1.4% (n = 96,000) | AID 1024;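 active = activation factor of 2 or more for CYP2C9 at a 5 µM dose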
EphB4 antag – EphB4-ephrin-B2 interaction antagonism; P54760; EphB4 LBD / TNYL-RAW-Alexa532 peptide, fluorescence polarization; inhibition, % at 7 µM; actives 0.15% (n = 97,000); AID 720;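 active = inhibition above the screen-wide mean inhibition plus 3 SD, cut at about 15% in these data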
CYP2C19 act – cytochrome P450 2C19 (human) activation; activation factor at 5 µM; AID 1025; P33261; 96,000 tested, under 10 active; recombinant CYP2C19, luciferin-H EGE luminescence; hits give high values; 0 = fully inhibited enzyme, 1 = untreated enzyme;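 active = activation factor of at least 2 at 5 µM in the primary screen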
Target sequence (P33261 whole entry, looked up): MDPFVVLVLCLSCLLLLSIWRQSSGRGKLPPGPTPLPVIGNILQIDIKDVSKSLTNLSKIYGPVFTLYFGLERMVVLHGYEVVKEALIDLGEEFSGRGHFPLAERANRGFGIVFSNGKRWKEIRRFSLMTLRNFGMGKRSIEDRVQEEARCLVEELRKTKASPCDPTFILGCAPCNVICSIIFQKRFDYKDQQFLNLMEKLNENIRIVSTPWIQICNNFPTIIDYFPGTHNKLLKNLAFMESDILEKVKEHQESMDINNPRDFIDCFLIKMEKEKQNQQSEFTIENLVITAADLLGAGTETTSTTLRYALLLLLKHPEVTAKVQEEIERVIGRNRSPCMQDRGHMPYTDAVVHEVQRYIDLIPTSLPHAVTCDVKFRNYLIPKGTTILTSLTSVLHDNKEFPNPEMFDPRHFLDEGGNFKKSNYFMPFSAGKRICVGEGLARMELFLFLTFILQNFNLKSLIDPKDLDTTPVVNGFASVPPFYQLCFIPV
CYP2C19 inh – human CYP2C19 inhibition. P33261. CYP2C19 Supersomes, luciferin-H EGE luminescence, 30 min. inhibition, % at 5 µM. actives 21% (n = 96,000). AID 778;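 active = CYP2C19 inhibition above a set limit at 5 µM in the primary screen, cut at about 50% in these data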
Large screens that a line does not name were inactive. The list is not random: actives were taken first. Their share in the collection is about 27%.

O=C(NCc1ccc(Cl)cc1)C1CCCN(S(=O)(=O)c2cnc[nH]2)C1 (stereo not drawn)	CYP2C9 inhib 96.4, CYP2C19 inh 99.4
COC(=O)c1cnn2c(C(F)(F)F)cc(-c3ccc(F)cc3)nc12	none
CCOC(=O)C1=C(N)Oc2cc(C)oc(=O)c2C1c1cccnc1 (stereo not drawn)	CYP2C9 inhib 63, CYP2C19 inh 60
CC(C)Cn1c(N)c(C(=O)COC(=O)c2ccncc2)c(=O)n(C)c1=O	CYP2C9 inhib 52.6
CC(C)CC(=O)NCC(C)NC(=O)CC(C)C (stereo not drawn)	none
O=S(=O)(Nc1cccc2ncccc12)c1cccs1	CYP2C9 act 2.9 (no result: EphB4 antag)
Cc1cc(C)n(-c2nc(C)nc3c2cnn3-c2ccccc2)n1	none
Cc1ccc(C)c(SCC(=O)OCC(=O)Nc2ccc(S(=O)(=O)N3CCOCC3)cc2)c1	none
Cc1c(C(=O)O)oc2ccc(S(=O)(=O)N3CC(C)CC(C)C3)cc12 (stereo not drawn)	none (no result: EphB4 antag)
CCOCCn1c(CN2CCN(c3cccc(Cl)c3)CC2)nc2c1c(=O)n(C)c(=O)n2C	CYP2C9 inhib 80.2
Cc1cccc2c1N(CCCOc1ccccc1)C(=O)C2=O	CYP2C19 inh 62.5
O=C(c1ccc(F)cc1)N1CCN(Cc2ccccc2Br)CC1	CYP2C9 inhib 69, CYP2C19 inh 98
COc1ccc(NC(C)C(=O)N/N=C/c2ccccc2OCc2ccc(Br)cc2)cc1 (stereo not drawn)	CYP2C9 inhib 69.1
Cc1ccc(C(=O)N2CCN3C(=O)c4ccccc4C23c2ccc(Cl)cc2)cc1 (stereo not drawn)	CYP2C19 inh 86
CCOC(=O)C1=C(N)Oc2cc(C)[nH]c(=O)c2C1c1ccncc1 (stereo not drawn)	CYP2C9 inhib 74, CYP2C19 inh 75
CCOc1ccccc1OCc1nn2c(-c3ccc(C)cc3)nnc2s1	none
COc1ccc(-n2c(SCC(=O)NCC3CCCO3)nc3ccccc32)cc1 (stereo not drawn)	CYP2C9 inhib 90, CYP2C19 inh 93
COc1ccc(CN(C(=O)Cn2nnc3ccccc32)C(C(=O)NC(C)(C)C)c2ccco2)cc1 (stereo not drawn)	none
CCCOc1ccc(-c2nc(C#N)c(N3CCC(C(N)=O)CC3)o2)cc1	none
O=C(CSc1nc2sc3c(c2c(=O)n1Cc1ccco1)CCC3)N1CCc2ccccc21	none (no result: CYP2C9 inhib, CYP2C9 act, CYP2C19 act, CYP2C19 inh)
Cn1c(=O)c2c(nc(N3CCCCCC3)n2CCSc2nc3ccccc3o2)n(C)c1=O	none
COc1cc(C(=O)N(Cc2cccnc2)Cc2cc3cc4c(cc3[nH]c2=O)OCCO4)cc(OC)c1OC	none
CC(=O)N=c1sc2c3ccccc3ccc2n1C	none
Cc1cc(C)cc(NC(=O)C2CCCN2C(=O)Oc2ccccc2)c1 (stereo not drawn)	CYP2C9 inhib 67.1, CYP2C19 inh 66.3
Cc1ccc(C(=O)c2ccc(N3CCOCC3)c(F)c2)cc1	none (no result: CYP2C9 inhib, CYP2C9 act, CYP2C19 act, CYP2C19 inh)
CCOc1ccc(NCC(=O)Nc2ccc(Cl)cc2C)cc1	none (no result: CYP2C9 inhib, CYP2C9 act, CYP2C19 act, CYP2C19 inh)
O=C(CSc1cn(CCNC(=O)c2ccccc2)c2ccccc12)NCc1ccco1	CYP2C9 inhib 97.2, CYP2C19 inh 99.0
O=C1OCCC1Sc1nc2ccccc2s1 (stereo not drawn)	CYP2C19 inh 62
CCc1cc(=O)oc2cc(OCc3nn[nH]n3)ccc12	none
CCCCn1c(N)c(N(CC(C)C)C(=O)CN(C)Cc2cccc(OC)c2)c(=O)[nH]c1=O	CYP2C19 inh 56.2
CC(SCC(=O)Nc1ccc(S(=O)(=O)N2CCCCC2)cc1)C(=O)O (stereo not drawn)	CYP2C9 inhib 56.3
c1ccc(Nc2ncnc3c2oc2ccccc23)cc1	none
CCn1cc(Br)c(C(=O)Nc2ccc(F)c(Cl)c2)n1	CYP2C9 inhib 75, CYP2C19 inh 92 (no result: EphB4 antag)
COc1ccc(/C=N/NC(=O)CSc2nnc(CCCc3ccc(OC)c(C)c3)o2)cc1	CYP2C9 inhib 84, CYP2C19 inh 78
Cc1cc(C)nc(-n2c(Nc3ccccc3)cc(=O)c3c(C)n(-c4ccccc4)c(=O)nc32)n1	none (no result: CYP2C9 inhib, CYP2C9 act, CYP2C19 act, CYP2C19 inh)
CC(C)CNC(=O)CSc1nnc(-c2cccc(S(=O)(=O)N3CCCCC3)c2)o1	none
COc1ccc(CNc2cc(C)ccc2C)c(OC)c1OC	none
COc1cc(CNc2ccc(C)c(C)c2)cc(OC)c1OC	CYP2C9 inhib 58.4, CYP2C19 inh 91.2 (no result: EphB4 antag)
COc1cc(C2c3c(n[nH]c3C)C(=O)N2c2ccc(Br)cc2)ccc1O (stereo not drawn)	CYP2C19 inh 52
O=C(OC(C(=O)NC1CCCC1)c1ccncc1)C1=Cc2ccccc2OC1 (stereo not drawn)	CYP2C9 inhib 73.5, CYP2C19 inh 89.1
